For 39 compounds, inhibition results are on record in PubChem BioAssay.

What is called inhibition is the relative decrease from the control value, in per cent.

Calls of active or inactive are those of the source. No rule for the calls is given here.

For this experiment, the target named is Pantothenate synthetase (Mycobacterium tuberculosis (strain ATCC 25618 / H37Rv)) (UniProt P9WIL5). The experiment is described as follows: Coupled enzyme confirmation of inhibitors against recombinant Mtb PanC (AID 375).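 Also: 0% = full reaction with vehicle and 100% = no enzyme background.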 The note with it: coupled enzyme assay; at 10 µM, hits give high values.
Chain of Pantothenate synthetase (Mycobacterium tuberculosis (strain ATCC 25618 / H37Rv)) (P9WIL5 whole entry, looked up): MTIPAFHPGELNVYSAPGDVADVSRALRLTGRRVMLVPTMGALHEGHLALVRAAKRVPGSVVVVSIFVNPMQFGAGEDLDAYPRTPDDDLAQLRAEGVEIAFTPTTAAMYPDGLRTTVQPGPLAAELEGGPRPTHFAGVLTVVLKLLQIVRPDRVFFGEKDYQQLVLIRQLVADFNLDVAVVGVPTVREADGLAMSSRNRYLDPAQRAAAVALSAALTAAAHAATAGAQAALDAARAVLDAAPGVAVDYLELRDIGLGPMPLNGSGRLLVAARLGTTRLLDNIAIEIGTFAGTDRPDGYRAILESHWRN
Take `COC(=O)c1[nH]c2ccc(C)cc2c1NC(=O)CN1CCCC(C)(C)C1`: the inhibition was 0% (inactive). With `Cc1nc(NCCNC(=O)c2ccco2)c2c(C)c(C)sc2n1` the figure was 2% (inactive); with `Nc1nc(F)nc2c1ncn2[C@@H]1O[C@H](CO)[C@@H](O)[C@@H]1O`, 0% (inactive). In the case of `Fc1ccccc1C(c1nnnn1Cc1ccc2c(c1)OCO2)N1CCN(Cc2ccccc2)CC1` (centres undefined), the inhibition was 3% (inactive). In the case of `Cc1csc(NC(=O)c2ccco2)n1`, the inhibition is 0% (inactive). With `Cc1c(/C(O)=C2/C(=O)C(=O)N(CCN3CCOCC3)C2c2cccs2)cnn1-c1ccccc1` (centres undefined) the figure was 8% (inactive); with `Cc1ccc(-c2nc3ncccc3o2)cc1NC(=O)c1ccco1`, 0% (inactive). Regarding `CC(OC1=CC(=O)CCC1)C(=O)c1ccccc1` (centres undefined), the inhibition was 2% (inactive).

For the compound `CN=Cc1cc(-c2ccccc2)sc1O`, the inhibition is 0% (inactive). In the case of `COc1cc(OC)cc(-c2nc3cc(C)ccc3o2)c1`, the inhibition was 3% (inactive). With `CCOC(=O)c1oc2ccccc2c1NC(=O)COC` the figure was 0% (inactive); with `O=C(c1cnc2sccn2c1=O)N1CCc2ccccc2C1`, 0% (inactive); with `CCC1CCCCN1C(=O)CSc1nnc(-c2ccco2)o1` (centres undefined), 1% (inactive). With `c1ccc(-c2ccccc2OCCn2cncn2)cc1` the figure was 5% (inactive). For `Cc1cc(NC(=O)c2cc(-c3ccco3)on2)n(-c2ccccc2)n1`, the inhibition was 0% (inactive). With `CCc1c(C(=O)N2CCOCC2)csc1C` the figure was 0% (inactive).

For `CCn1cc(C(=O)N2CCOCC2)c(=O)c2cc(S(=O)(=O)N(C)C3CCCCC3)ccc21`, the inhibition was 0% (inactive).

Regarding `CCCNC(=O)NC1C(NC(=O)NCCC)N(C)C(=O)N1C` (centres undefined), the inhibition was 5% (inactive). For the compound `O=C(NCC(=O)N(c1cnc2ccccc2c1)C(C(=O)NC1CCCC1)c1ccncc1)c1ccco1` (centres undefined), the inhibition is 0% (inactive). With `Cc1cc(C)n(-c2nnc(C)n2/N=C/c2ccco2)n1` the figure was 1% (inactive). As to `Cc1cc(NC(=O)CCC(=O)N(CC2CCCO2)C(C(=O)NC2CCCC2)c2ccccc2C)no1` (centres undefined), the inhibition is 0% (inactive).

As for `CN1C(C(=O)Nc2ccccn2)=C(O)c2ccccc2S1(=O)=O`, the inhibition is 9% (inactive).

In the case of `O=C(COC(=O)CCc1c[nH]c2ccccc12)NC1CCS(=O)(=O)C1` (centres undefined), the inhibition was 3% (inactive). Turning to `CC(C)=CC(=O)N1CCCc2ccccc21`, the inhibition is 13% (inactive). With `CN(C)Cc1cn(CCC(=O)O)c2ccccc12` the figure was 1% (inactive); with `COCCOC(=O)c1[nH]c2c(c1C)C(=O)CC(c1ccco1)C2` (centres undefined), 3% (inactive). In the case of `CCN(CC)c1ccc(/C=N/n2nnnc2N)c(O)c1`, the inhibition was 6% (inactive).

As to `CC(=O)NCC(=O)OC(C)C(=O)Nc1ccc(C(C)=O)cc1` (centres undefined), the inhibition is 3% (inactive).

Turning to `Cc1nc(/N=C(\N)Nc2ccccc2)nc2ccccc12`, the inhibition was 0% (inactive). With `CCCCNC(=O)c1nc2ncc(Br)cn2n1` the figure was 2% (inactive); with `CC(C)NC(=O)NC(=O)COc1cccc2c1OC(C)(C)C2`, 0% (inactive). As to `COc1ccccc1-c1nc(C(F)(F)F)c(OC)o1`, the inhibition was 0% (inactive). Take `O=S(=O)(c1cccc(S(=O)(=O)N2CCC(N3CCCCC3)CC2)c1)N1CCOCC1`: the inhibition was 0% (inactive).

`Cc1cccc(OCC(=O)N(Cc2cccs2)C2CCS(=O)(=O)C2)c1C` (centres undefined): the inhibition is 3% (inactive).

Take `Cc1ccc(F)cc1NC(=O)Cc1nn(C)c(=O)c2ccccc12`: the inhibition is 1% (inactive). With `O=C(CSc1nnc(COc2ccc(Cl)cc2)o1)N1CCN(c2ccccc2)CC1` the figure was 0% (inactive); with `CC(C)(C)c1ccc(C(O)CCCN2CCC(C(O)(c3ccccc3)c3ccccc3)CC2)cc1` (centres undefined), 0% (inactive); with `COc1ccc(Cn2nnnc2C(c2ccncc2)N2CCOCC2)cc1` (centres undefined), 0% (inactive). Regarding `CCOC(=O)/C=C1\SCC(=O)N1Cc1ccc(Br)cc1`, the inhibition is 0% (inactive).
